# Laboratory results taken from PubChem BioAssay AID504339 (National Center for Advancing Translational Sciences (NCATS), 2011).
# The campaign covered roughly 390,000 compounds. About 17,000 (4.4%) were called active. Inconclusive results (about 8%) are left out. This excerpt belongs to a sample that is enriched for actives. Values without a mark were called inactive. Calls come from the whole dose curve; as a rule, active = well fitted inhibition curve with a large enough effect; inconclusive = small, poorly fitted or top-dose-only effect; inactive = no such curve, though single readings can be large or run the other way.
# Target: Lysine-specific demethylase 4A (Homo sapiens) (UniProt O75164)
# Experiment: qHTS Assay for Inhibitors of JMJD2A-Tudor Domain; note: nearly all actives have a fitted effect of over 50% in size
# Settings: AlphaScreen JMJD2A-Tudor / H3K4me3 peptide binding; series mostly up to 114 µM; activity change, negative = inhibition: at the top concentration
# % is set by controls: 0 for no effect and ±100 for the full control effect; potency is the fitted concentration of half-maximal effect.
# Lysine-specific demethylase 4A (Homo sapiens), sequence (O75164 whole entry, looked up, the tested form may be a part): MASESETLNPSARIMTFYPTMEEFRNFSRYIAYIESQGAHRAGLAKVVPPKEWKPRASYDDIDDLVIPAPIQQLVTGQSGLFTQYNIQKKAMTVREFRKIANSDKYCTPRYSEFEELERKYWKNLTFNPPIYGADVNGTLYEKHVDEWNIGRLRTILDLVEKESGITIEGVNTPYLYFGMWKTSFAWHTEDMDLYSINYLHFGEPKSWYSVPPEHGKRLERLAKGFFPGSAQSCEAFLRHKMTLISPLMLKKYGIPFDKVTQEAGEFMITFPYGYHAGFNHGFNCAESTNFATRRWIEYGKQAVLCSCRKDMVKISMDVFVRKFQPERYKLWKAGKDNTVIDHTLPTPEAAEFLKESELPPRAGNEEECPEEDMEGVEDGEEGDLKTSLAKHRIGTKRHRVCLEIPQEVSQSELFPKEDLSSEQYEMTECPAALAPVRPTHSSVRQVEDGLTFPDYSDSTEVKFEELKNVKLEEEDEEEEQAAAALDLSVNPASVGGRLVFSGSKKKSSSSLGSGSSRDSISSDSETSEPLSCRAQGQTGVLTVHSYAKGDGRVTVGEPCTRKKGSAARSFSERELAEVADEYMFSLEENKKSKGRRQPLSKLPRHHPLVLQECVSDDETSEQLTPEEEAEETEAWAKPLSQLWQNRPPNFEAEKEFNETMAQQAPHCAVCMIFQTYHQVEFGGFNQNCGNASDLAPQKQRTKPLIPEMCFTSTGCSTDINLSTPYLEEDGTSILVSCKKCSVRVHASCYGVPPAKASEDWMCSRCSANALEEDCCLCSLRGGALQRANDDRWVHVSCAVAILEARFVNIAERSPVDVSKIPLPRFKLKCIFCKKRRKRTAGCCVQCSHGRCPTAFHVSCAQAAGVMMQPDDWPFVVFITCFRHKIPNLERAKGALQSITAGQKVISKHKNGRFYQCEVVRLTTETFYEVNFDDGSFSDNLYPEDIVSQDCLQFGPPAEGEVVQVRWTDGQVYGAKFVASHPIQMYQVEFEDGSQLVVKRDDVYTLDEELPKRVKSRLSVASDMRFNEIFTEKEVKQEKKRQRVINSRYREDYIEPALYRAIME
SMILES,"activity change, negative = inhibition [%]",Potency
Cc1ccc(Cl)cc1NC(=O)NC1COc2ccccc2C1 (stereo unspecified),-16.9,–
COc1ccc(Cl)cc1NC(=O)CCn1c(=O)c2cccn2c2ccccc21,-13.8,–
CCc1ccc(-n2nnc(-c3nc(-c4ccccc4)no3)c2C)cc1,-5.52,–
Cc1cccc(N=Nc2c(C)[nH]n(-c3ccccc3)c2=O)c1,–,11.2 µM (active)
Cc1cc(C)n2nc(SCC(=O)NC(=O)NCc3ccco3)nc2n1,–,20 µM (active)
COc1ccc(Cl)cc1NC(=O)CSc1nc(=O)[nH]c2c1CCCC2,-2.27,–
CC1Cc2cc(/C(O)=C3\C(=O)C(=O)N(Cc4cccnc4)C3c3ccccc3F)ccc2O1 (stereo unspecified),-12.8,–
COc1ccc(CCNC(=O)c2cc(=O)c3c(C)cc(C)cc3o2)cc1OC,-22.9,–
Cc1ccc2oc(=O)c3cnn(CC(=O)NCc4ccccc4Cl)c3c2c1,-22.5,–
CCOC(=O)c1cc2c(=O)n3ccccc3nc2n(CC2CCCO2)c1=NC(=O)c1ccc(C(C)(C)C)cc1 (stereo unspecified),7.85,–
CCOc1ccccc1N1CCN(C(=O)c2ccc3[nH]c(C)c(C)c3c2)CC1,–,56.2 µM (active)
CCC(=O)N1c2ccccc2CC1C(=O)N1CCN(c2cccc(OC)c2)CC1 (stereo unspecified),-18.9,–
Cc1nnc(SCc2cc(=O)c3cc(F)ccc3[nH]2)n1C,-12,–
COc1ccc(-c2nnc(SCC(=O)c3ccco3)n2-c2ccccc2)cc1,–,56.2 µM (active)
COc1ccccc1CNC(=O)C(=O)NCC(c1cccs1)S(=O)(=O)c1cccs1 (stereo unspecified),-17.5,–
Cc1ccc(-c2cc(C(F)(F)F)c(C#N)c(SCC(=O)Nc3ccccc3)n2)cc1,1.72,–
CCc1ccc(NC(=O)CSc2nc3c([nH]c4ccccc43)c(=O)n2-c2cccc(OC)c2)cc1,-27.7,–
O=C(CCc1ccccc1)NCc1ccc2c(c1)CCN2C(=O)c1ccccc1,3.33,–
O=[N+]([O-])c1ccccc1/C=C/CN1CCC(O)CC1,–,8.91 µM (active)
CCCCCCCCOC1OC(CO)C(O)C(O)C1NC(C)=O (stereo unspecified),–,79.4 µM (active)
COC(=O)C1=C(C)N(c2ccc(Br)cc2)C(=O)/C1=C\c1ccco1,–,17.8 µM (active)
CCCc1cc(=O)oc2c(C)c(O)c(CN3CCCCC3)cc12,-15.6,–
COc1ccc2c(c1)c(N1CCCC1=O)c(C(=O)Nc1ccc(OC)c(Cl)c1)n2C,-28.3,–
COc1cc(OC)c(C(=O)Nc2ccccc2-c2ccccc2)cc1OC,-24,–
Cc1cc(=O)n(CC(=O)Nc2cccc([N+](=O)[O-])c2)c(-n2nc(C)cc2C)n1,-18.2,–
CC(NC(=O)c1cc(Sc2ccc(F)cc2F)nc2ccccc12)c1ccccc1 (stereo unspecified),-26,–

SMILES,"activity change, negative = inhibition [%]",Potency
O=C(NCCNc1ccccc1[N+](=O)[O-])c1ccccc1F,-9.86,–
CCc1ccc(S(=O)(=O)Nc2ccc(C)c(NS(C)(=O)=O)c2)cc1,8.31,–
COc1ccc(-c2nc3ccccc3n2CCC(C)C)cc1OC,0.744,–
CN1CCN(c2ccc(S(=O)(=O)N3CCOCC3)cc2NC(=O)CCc2ccccc2)CC1,-9.18,–
O=C(NCc1ccccc1Cl)C1=Cc2cc(Br)ccc2OC1,1.6,–
S=c1[nH]nc(-c2ccc(Cl)cc2)n1CC1CCCO1 (stereo unspecified),–,8.91 µM (active)
O=c1[nH]c2cc(Br)ccc2n2cccc12,0.336,–
O=C(CN1CCCCCC1)Nc1ccc(Cl)cc1F,-8.56,–
CCCNC(=O)C(CC)n1nc(CC)n2c(cc3oc(C)cc32)c1=O (stereo unspecified),-4,–
Cc1ccc(-n2c(-c3ccc(Cl)cc3)n[nH]c2=S)cc1,–,50.1 µM (active)
COc1ccc(Cl)cc1NC(=O)Cn1c(=O)c2ccccc2n2nncc12,-26.8,–
CCOC(=O)CC1C(=O)NCCN1c1nc2c(C)cccn2c(=O)c1/C=C1\SC(=S)N(C(C)CC)C1=O (stereo unspecified),-31.1,–
COc1ccccc1-n1c(=S)[nH]c2c(sc(=S)n2-c2ccc(C)cc2C)c1=O,–,50.1 µM (active)
Cc1ccc(NC(=O)C2CC2)cc1S(=O)(=O)N1CCOCC1,-17.9,–
CCCC(=O)C1=C(N(C)c2ccccc2)CC(C)(C)C(C(=O)OC)C1=O (stereo unspecified),-6.04,–
CC(=O)c1ccc(NC(=O)C2CCN(S(=O)(=O)c3c(C)noc3/C=C/c3ccc(C)cc3)CC2)cc1,-16.6,–
Cc1cc(NC(=O)c2ccc(-c3ccc(Cl)cc3)o2)cc(-c2nc3ncccc3o2)c1O,-1.49,–
CC(C)c1ccc(NC(=S)NC2CC3C=CC2C3)cc1 (stereo unspecified),-10,–
COc1ccc(-c2noc(CSc3nc(C)cc(=O)[nH]3)n2)cc1OC,-10.4,–
CN(C(=O)CSc1nc2ccc(NC(=O)COc3ccccc3)cc2s1)c1ccccc1,-15.6,–
CCOc1ccc(CC(=O)NC2CCN(Cc3ccccc3)CC2)cc1,-6.56,–
COc1ccccc1-c1cc(C(F)(F)F)nc(S(=O)(=O)CCCC(=O)Nc2cc(C)ccc2O)n1,-24.2,–
c1ccc(COc2ccccc2CNCc2cccnc2)cc1,-35.1,–
COc1ccc(-c2cc(C(=O)NCc3cc(OC)c(OC)c(OC)c3)[nH]n2)cc1,9.66,–
CCOc1cccc(-c2nnc(SCC(=O)NC3CC3)n2C)c1,-3.03,–
